Bioassay records as filed in PubChem BioAssay.
A selection: hits, their analogues and other compounds. The true share with any hit is near 5.7%.
ATXN2 expr inh: reduces ATXN2 reporter expression in HEK-293 cells; HEK-293 ATXN2-luciferase reporter, luminescence, 24 h; Potency, µM (titrated, usually from 57 µM), without a hit: at the top dose activity change, negative = inhibition, most hits filed as inhibitors; 0.72% of 360,000 active; also: potency is read from the fitted curve at half-maximal effect; % is scaled to controls: 0 for no effect and ±100 for the full control effect; nearly all actives have a fitted effect of over 55% in size
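ATXN2-luciferase reporter cells (luciferase flanked by upstream and downstream ATXN2 gene portions) were treated 24 h at 37 °C with compounds at up to 57 uM. SteadyGlo luminescence gave expression; GF-AFC fluorescence gave viability.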
ATXN viability: reduces viability in counter-screen for ATXN expression inhibitors. 0.49% of 400,000 active. Potency, µM (titrated, usually from 56.7 µM), usual class: cytotoxic. S2 cells (HEK-293 line with an ATXN2-luciferase reporter) viability, CellTiter-Fluor protease fluorescence, 24 h. AID 651635; also: potency is read from the fitted curve at half-maximal effect; nearly all actives have a fitted effect of over 40% in size
IL1B secr inh: inhibitors of inflammasome signaling (IL-1 beta secretion); activity change, % at 57.5 µM; AID 743279; 4.7% of 360,000 active; THP-1 LPS/ATP IL-1B secretion, AlphaLISA, 16 h; hits give low values; in the data active = activity change below about -50%; inconclusive = mostly about -30% to -49%; also: % is scaled to controls: 0 for no effect and ±100 for the full control effect
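Secreted IL-1B measured by AlphaLISA bead assay after 16 h compound exposure of THP-1 cells; compounds (final up to 57.5 uM) added 1 h before LPS (250 ng/mL) and ATP (1.25 mM) stimulation; lower signal means less secretion.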
HepG2 tox: kills HepG2 cells in TGF-b inhibitor counter-screen; 0.76% of 410,000 active; AID 588856; HepG2 CAGA-GFP viability, ATP luminescence, 18 h; Potency, µM (highest dose often 46.1 µM), without a hit: at the highest dose activity change, negative = cytotoxicity, most hits filed as cytotoxic; also: potency is read from the fitted curve at half-maximal effect
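CellTiter-Glo luminescence gave cytotoxicity after 18 hours at 37 degrees C. The cells were HepG2 CAGA-GFP in 1% FBS DMEM, stimulated with 500 pg/mL TGF-beta after compound addition. %Activity was normalised to no-cell wells (complete cell-killing) and DMSO (no toxicity), and curves were fitted and classified.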
TGFb inhibitor: inhibitors of TGF-b signaling; HepG2 CAGA-GFP TGF-b/SMAD3 reporter, GFP fluorescence, 18 h; TGF-beta stimulated, 500 pg/mL final; 1.2% of 410,000 active; Potency, µM (doses to about 46.1 µM), inactives show at the highest dose activity, negative = inhibition, hits mostly inhibitors; also: potency is read from the fitted curve at half-maximal effect; % is scaled to controls: 0 for no effect and ±100 for the full control effect; nearly all actives have a fitted effect of over 65% in size
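Per well, imaged GFP fluorescence of HEPG2 CAGA-GFP cells gives the signal; cells get compound, then TGF-beta (500 pg/mL final), 18 h at 37 degrees C; %Activity versus -TGF-beta and +DMSO controls.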
An asterisk follows results filed as active; i = inactive; u = inconclusive; x = not tested or not shown; ! = not confirmed by another sample. Unless noted, calls follow the shape of the dose curve; as a rule, active = well fitted curve in the direction sought with a large enough effect; inconclusive = small, poorly fitted or top-dose-only effect, or another doubt; inactive = no such curve, though single readings can be large; an effect the other way counts as inactive or inconclusive.

SMILES	ATXN2 expr inh	ATXN viability	IL1B secr inh	HepG2 tox	TGFb inhibitor
COc1ccc(CCN2C(=O)CN(C3CCC(C)CC3)C(=O)C2c2ccc(OC(C)C)c(OC)c2)cc1OC (stereo unspecified)	x	x	x	-24.3%	0.0%
CC(O)(c1cccc(F)c1)c1nc(-c2csc3ccccc23)cs1 (stereo unspecified)	0.0%	u	33.9	-66.3%	12.6µM*
CCn1c(=N)n(CC(O)COc2cccc(C)c2)c2ccccc21 (stereo unspecified)	-30.0%	u	u	-44.0%	-4.1%
CCOc1ccccc1CNC(=O)c1cccn1-c1nnc(N2CCCCC2)s1	x	x	x	-34.7%	u
O=C(NC(NC(=S)Nc1ccc(Cl)cc1)C(Cl)(Cl)Cl)c1ccco1 (stereo unspecified)	-18.4%	i	-101.8*	-27.1%	u
Cc1cc(Cl)nc(-c2ccccc2)n1	-2.4%	i	-10.7	8.1%	5.1%
Cc1ccc(S(=O)(=O)N2CCN(c3cc(-c4cccs4)nc4ccccc34)CC2)cc1	x	x	x	-18.8%	7.1%
CC(O)CNc1nc2sc3c(c2c(=O)n1CCc1ccccc1)CCCCC3 (stereo unspecified)	-19.6%	i	-81.9*	-39.4%	u
COc1cc(C(N)=O)cc(Br)c1OCc1ccccc1	3.6%	i	0.0	-19.3%	0.0%
Cc1cc(O)c(C)c(O)c1/C=N/NC(=O)c1cccnc1	11.2µM*	i	150.7	-11.1%	-3.7%
NC(=S)N/N=C1\CC(c2ccc3c(c2)OCCCO3)Oc2ccc(F)cc21 (stereo unspecified)	-16.6%	i	-70.7*	11.5%	u
Cc1c(C(=O)Oc2cccc3cccnc23)oc2ccccc12	-12.0%	i	u	11.2µM*	u
CCCCC1CCC(C(=O)N2CC(=O)Nc3ccc(Cl)cc3C2c2ccc(F)cc2)CC1 (stereo unspecified)	x	x	x	-34.1%	u
COc1cc(C(C)C)c(Oc2cnc(NC(CO)CO)nc2N)cc1I	24.3µM*	x	x	x	x
COc1cc(/C=N/O)cc(Br)c1OCc1ccc(Cl)cc1	u	i	u	12.6µM*	u
Oc1cccc(C(O)CNCc2ccc(OCc3ccc(Cl)cc3Cl)cc2)c1 (stereo unspecified)	-14.1%	i	-90.6*	-166.5%	u
O=S(=O)(c1ccc(OCC(O)CNC23CC4CC(CC(C4)C2)C3)c(Cl)c1)N1CCOCC1 (stereo unspecified)	u	u	-77.6*	12.6µM*	u
COc1ccccc1Nc1nc(Cl)c(C=O)s1	18.4%	x	-53.3*	2.4%	-4.0%
O=[N+]([O-])c1ccc(CNc2ccc(Cl)cc2)s1	-28.0%	i	u	-18.6%	u
O=S(=O)(NCc1c(Cl)cccc1Oc1ccccc1)c1ccc(F)cc1	x	i	34.5	-45.0%	11.2µM*
CCN1CCN(CCNC(=O)c2ccc(/C=C3/Sc4ccccc4N(Cc4ccccc4C)C3=O)cc2)CC1	u	u	22.5	-94.0%	17.8µM*
O=C(CNC(=O)c1ccccc1)N/N=C/c1ccc([N+](=O)[O-])o1	x	u	16.6	-93.5%	u
CC(=O)Nc1ccc(OCCC[n+]2ccccc2)cc1	-18.7%	i	0.0	-9.7%	6.1%
O=C(NCc1ccc2c(c1)OCO2)Nc1ccc(F)cc1	11.4%	i	22.3	5.2%	-15.8%
COC(=O)COc1ccc(S(=O)(=O)N2CCCCCC2)cc1	-2.7%	i	18.5	1.9%	-6.0%
SMILES	ATXN2 expr inh	ATXN viability	IL1B secr inh	HepG2 tox	TGFb inhibitor
Cc1cccc(N2CCN(S(=O)(=O)c3c(C)[nH]c(C)c3C(=O)N3CCCCC3)CC2)c1C	-2.1%	i	-51.2*	-16.8%	1.0%
O=C(CSc1nc(=O)[nH]c2c1CCCC2)NCc1ccc(Cl)cc1	x	x	x	-16.2%	18.1%
Cc1cccn2c(=O)c3cc(C(=O)NCCc4ccccc4)c(=N)n(Cc4ccco4)c3nc12	u	i	3.9	-16.9%	u
COc1ccc(Oc2ccc(N/C=C/C(=O)C(C)(C)C)cc2)cc1	x	i	-13.6	-11.9%	-27.2%
CCN1CCN(Cc2ccc(NC(=O)c3ccc(C)c(NC(=O)N4CCNC4=O)c3)cc2C(F)(F)F)CC1	u	u	-61.4*!	-48.0%	u
Cn1nnnc1SCCNCc1ccccc1OCc1ccc(Cl)cc1	-26.9%	i	-88.9*	-37.5%	u
COCCn1c(C)cc(C(=O)CSc2nnc(C)s2)c1C	5.01µM*	i	4.9	-4.5%	11.7%
CC(C)c1cnc2c(c1SCC(=O)NCc1ccccc1)c(=O)n(C)c(=O)n2C	x	x	x	0.7%	-9.7%
CC1=NOC(=O)/C1=C/c1ccc2c(c1)OCO2	x	u	-12.6	3.4%	-11.5%
CCOC(=O)CS(=O)(=O)c1ccc(O)cc1	-6.8%	i	-91.6*	32.1%	22.3%
O=c1[nH]c(-c2ccc(C(F)(F)F)cc2)nc2c1CSCC2	13.2%	x	x	x	x
Cc1[nH]c2ccccc2c1SCCN	-4.5%	i	-14.8	-21.9%	-0.2%
COc1ccc(-c2cc(C)no2)cc1S(=O)(=O)NC(C)C	x	x	x	-23.0%	-22.0%
COCCNC(=O)c1cc2c(s1)-c1ccc(Cl)cc1SC2	6.1%	i	-57.2*	-16.5%	-28.3%
COc1ccc(-n2nc(C(=O)Nc3ccc(C)cn3)c3c4ccccc4n(C)c3c2=O)cc1	17.1%	i	x	-0.9%	9.8%
CCn1cc(C(=O)NCCCO)c(=O)c2cc(F)c(N3CCN(C)CC3)cc21	x	i	2.6	3.9%	-9.9%
CC(C)C[C@H](NC(=O)c1[nH]cnc1C(=O)Nc1ccc(CNC(=O)OC(C)(C)C)cc1)C(=O)OCc1ccccc1	28.2µM*	u	-1.7	-42.0%	u
CC(C)C(Cl)=NOC(=O)Nc1ccc(F)cc1	u	21.2µM*	-99.6*	20µM*	-11.0%
